Source: ChEMBL document CHEMBL3988442, “University of Dundee, Small-Polar-MMV Screening Library” (2021)
For some assays here: Potency and affinity values are given separately.

Columns and labels:
Design in all cases: scale not given: direction of the effect not stated beside the values
[1] = target: Protein translocase subunit SecA (Escherichia coli (strain K12)) (UniProt P10408); assay: Assay to Identify E. coli SecA ATPase Inhibitors; format: functional; conditions: 30 µM
[2] = target: T1, Ubiquitin-activating enzyme e1, putative (Leishmania donovani (strain BPK282A1)) (UniProt E9BSI1); assay: Leishmania donovani Ubiquitin Activating Enzyme (LdE1); format: functional; conditions: 30 µM
T1 sequence (whole entry): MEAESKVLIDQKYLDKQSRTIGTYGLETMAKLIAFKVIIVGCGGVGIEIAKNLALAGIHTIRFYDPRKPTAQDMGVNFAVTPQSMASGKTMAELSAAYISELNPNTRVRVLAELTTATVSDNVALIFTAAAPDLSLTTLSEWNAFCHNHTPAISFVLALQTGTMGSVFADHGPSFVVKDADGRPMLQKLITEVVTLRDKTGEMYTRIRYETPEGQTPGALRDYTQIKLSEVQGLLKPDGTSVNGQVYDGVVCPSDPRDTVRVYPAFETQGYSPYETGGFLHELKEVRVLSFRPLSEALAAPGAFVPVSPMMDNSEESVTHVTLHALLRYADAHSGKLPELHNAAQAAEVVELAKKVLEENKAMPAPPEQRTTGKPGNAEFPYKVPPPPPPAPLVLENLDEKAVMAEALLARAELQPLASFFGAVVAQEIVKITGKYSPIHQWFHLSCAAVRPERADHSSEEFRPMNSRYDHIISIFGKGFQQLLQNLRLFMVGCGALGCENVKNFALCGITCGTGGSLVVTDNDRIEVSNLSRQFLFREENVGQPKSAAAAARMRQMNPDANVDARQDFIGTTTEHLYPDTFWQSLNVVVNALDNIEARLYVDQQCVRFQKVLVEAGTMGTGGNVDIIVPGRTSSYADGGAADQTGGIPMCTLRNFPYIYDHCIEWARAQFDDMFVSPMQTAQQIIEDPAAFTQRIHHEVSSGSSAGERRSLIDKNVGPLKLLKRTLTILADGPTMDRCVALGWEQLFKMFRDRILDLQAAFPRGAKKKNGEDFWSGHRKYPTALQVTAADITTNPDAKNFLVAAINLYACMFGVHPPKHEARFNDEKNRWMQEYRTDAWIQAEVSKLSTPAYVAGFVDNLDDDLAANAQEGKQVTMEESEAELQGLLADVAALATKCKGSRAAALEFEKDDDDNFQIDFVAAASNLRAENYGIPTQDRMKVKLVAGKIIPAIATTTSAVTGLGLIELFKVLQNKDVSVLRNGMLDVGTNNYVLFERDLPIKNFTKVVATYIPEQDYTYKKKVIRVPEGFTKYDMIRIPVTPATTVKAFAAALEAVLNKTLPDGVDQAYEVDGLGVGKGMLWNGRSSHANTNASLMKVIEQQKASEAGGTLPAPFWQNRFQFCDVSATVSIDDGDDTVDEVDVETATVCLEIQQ

[3] = target: Sialic acid-binding Ig-like lectin 9 (Homo sapiens) (UniProt Q9Y336); assay: Hs-Siglec9 ALPHAscreen SOP 20170721; conditions: 10 µM
Trypanosoma cruzi = assay: Trypanosoma cruzi phosphomannomutase and mannose-1-phosphate guanylyltransferase assay; format: functional; conditions: 10 µM
[4] = target: T2, Arginase-2, mitochondrial (Homo sapiens) (UniProt P78540); assay: in vitro enzyme assay to detect the production of urea directly proportional to the activity of Arginase II; format: functional; conditions: 33.3 µM; further: in the data most compounds retested in dose-response had high values
T2 sequence (whole entry): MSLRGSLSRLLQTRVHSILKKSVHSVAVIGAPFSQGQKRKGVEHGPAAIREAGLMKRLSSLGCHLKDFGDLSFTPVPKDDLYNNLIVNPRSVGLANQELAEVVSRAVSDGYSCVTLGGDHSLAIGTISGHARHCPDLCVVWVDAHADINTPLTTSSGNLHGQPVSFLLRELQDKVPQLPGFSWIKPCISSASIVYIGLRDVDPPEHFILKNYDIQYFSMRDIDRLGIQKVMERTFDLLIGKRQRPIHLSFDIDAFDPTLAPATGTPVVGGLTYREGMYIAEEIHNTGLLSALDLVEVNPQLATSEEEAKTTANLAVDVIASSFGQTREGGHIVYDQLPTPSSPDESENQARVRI

[5] = target: T3, Proteasome subunit beta (Trypanosoma cruzi) (UniProt O96673); assay: Trypanosoma cruzi proteasome chymotrypsin-like activity (TcProtChymo) assay.; further: in the data most compounds retested in dose-response had high values; format: functional; conditions: 9.37 µM
T3 sequence (whole entry): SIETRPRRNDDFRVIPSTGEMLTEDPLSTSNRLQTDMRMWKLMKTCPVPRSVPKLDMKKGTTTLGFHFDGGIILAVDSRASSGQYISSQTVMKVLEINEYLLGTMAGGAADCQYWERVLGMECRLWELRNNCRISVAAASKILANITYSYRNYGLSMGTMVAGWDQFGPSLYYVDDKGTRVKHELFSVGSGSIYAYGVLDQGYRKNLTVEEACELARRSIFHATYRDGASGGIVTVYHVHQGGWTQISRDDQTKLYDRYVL

Homo sapiens = species on record: Homo sapiens; assay: To identify inhibition of the IFN signalling (Jak-Stat) pathway via expression of an eGFP reporter gene under the control of an IFN-stimulated response element (ISRE) containing MxA promoter.; format: functional; conditions: 30 µM
[6] = target: T4, Tyrosyl-tRNA synthetase, putative (Trypanosoma cruzi (strain CL Brener)) (UniProt Q4DSP6); assay: Trypanosoma cruzi tyrosyl tRNA synthetase (TcYRS) _High Tyrosine SOP; format: functional; conditions: 30 µM; further: in the data most compounds retested in dose-response had high values
T4 sequence (whole entry): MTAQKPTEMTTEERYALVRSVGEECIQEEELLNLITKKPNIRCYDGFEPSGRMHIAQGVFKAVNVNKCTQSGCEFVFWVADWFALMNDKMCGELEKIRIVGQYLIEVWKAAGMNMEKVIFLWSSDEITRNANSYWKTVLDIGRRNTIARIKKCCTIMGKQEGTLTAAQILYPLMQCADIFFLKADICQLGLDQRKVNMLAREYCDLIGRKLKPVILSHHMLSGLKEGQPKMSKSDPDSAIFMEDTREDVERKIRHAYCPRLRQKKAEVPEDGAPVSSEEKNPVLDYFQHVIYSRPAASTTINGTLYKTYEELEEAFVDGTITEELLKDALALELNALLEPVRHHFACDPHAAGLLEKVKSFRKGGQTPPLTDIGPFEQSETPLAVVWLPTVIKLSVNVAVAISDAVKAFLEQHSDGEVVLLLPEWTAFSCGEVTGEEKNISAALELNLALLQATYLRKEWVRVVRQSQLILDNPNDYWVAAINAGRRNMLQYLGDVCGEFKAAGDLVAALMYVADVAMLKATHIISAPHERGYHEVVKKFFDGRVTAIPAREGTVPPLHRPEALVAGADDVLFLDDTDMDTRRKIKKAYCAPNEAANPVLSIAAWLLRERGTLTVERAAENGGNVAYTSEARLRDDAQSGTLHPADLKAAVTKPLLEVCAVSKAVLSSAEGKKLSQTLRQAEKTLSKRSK

[7] = target: T4, Tyrosyl-tRNA synthetase, putative (Trypanosoma cruzi (strain CL Brener)); assay: Trypanosoma cruzi tyrosyl tRNA synthetase (TcYRS) SOP; format: functional; conditions: 30 µM
[8] = target: Chromo domain-containing protein 1 (Saccharomyces cerevisiae (strain ATCC 204508 / S288c) (Baker's yeast)) (UniProt P32657); assay: ScCHD-1 Enzyme Inhibition Assay; format: functional; conditions: 30 µM; further: in the data most compounds retested in dose-response had high values
Chromo domain-containing protein 1 (Saccharomyces cerevisiae (strain ATCC 204508 / S288c) (Baker's yeast)), sequence (P32657 whole entry, the tested form may be a part): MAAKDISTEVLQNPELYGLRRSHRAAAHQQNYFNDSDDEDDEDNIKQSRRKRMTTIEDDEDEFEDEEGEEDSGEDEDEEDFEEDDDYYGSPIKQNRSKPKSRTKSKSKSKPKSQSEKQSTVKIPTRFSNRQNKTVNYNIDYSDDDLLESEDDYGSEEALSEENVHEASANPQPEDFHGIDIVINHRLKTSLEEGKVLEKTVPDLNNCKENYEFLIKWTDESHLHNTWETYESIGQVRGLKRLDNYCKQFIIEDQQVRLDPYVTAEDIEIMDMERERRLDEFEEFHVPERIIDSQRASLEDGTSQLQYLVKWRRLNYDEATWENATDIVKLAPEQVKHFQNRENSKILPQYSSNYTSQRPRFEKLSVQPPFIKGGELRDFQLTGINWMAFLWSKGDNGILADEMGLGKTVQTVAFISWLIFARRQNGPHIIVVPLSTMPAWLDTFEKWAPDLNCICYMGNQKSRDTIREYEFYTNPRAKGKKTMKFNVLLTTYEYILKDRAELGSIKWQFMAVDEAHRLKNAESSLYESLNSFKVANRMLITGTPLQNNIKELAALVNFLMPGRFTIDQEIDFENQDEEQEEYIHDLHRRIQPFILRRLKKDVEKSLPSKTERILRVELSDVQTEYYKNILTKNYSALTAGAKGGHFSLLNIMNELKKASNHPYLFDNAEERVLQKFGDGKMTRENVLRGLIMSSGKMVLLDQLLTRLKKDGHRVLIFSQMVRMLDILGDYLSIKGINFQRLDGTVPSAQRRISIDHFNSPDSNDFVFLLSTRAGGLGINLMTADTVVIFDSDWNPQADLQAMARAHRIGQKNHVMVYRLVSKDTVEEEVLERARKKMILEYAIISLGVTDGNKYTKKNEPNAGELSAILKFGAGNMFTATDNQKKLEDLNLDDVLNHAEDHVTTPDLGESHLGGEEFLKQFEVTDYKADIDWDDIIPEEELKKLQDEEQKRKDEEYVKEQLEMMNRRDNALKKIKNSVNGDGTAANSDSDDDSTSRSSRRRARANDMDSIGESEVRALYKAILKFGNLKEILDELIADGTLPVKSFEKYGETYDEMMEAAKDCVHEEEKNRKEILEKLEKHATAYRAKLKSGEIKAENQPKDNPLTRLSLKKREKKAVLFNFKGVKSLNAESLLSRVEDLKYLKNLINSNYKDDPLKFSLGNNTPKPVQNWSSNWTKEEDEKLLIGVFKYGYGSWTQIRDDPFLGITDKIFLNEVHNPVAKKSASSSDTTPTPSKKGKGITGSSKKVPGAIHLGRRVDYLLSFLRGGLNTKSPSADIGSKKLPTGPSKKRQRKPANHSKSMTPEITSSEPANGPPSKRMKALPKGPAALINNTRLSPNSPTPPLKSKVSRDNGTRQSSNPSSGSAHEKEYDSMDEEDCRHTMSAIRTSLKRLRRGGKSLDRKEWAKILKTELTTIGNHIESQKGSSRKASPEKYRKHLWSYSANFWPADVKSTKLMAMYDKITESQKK

Protein translocase subunit SecA (Escherichia coli (strain K12)), sequence (P10408 whole entry): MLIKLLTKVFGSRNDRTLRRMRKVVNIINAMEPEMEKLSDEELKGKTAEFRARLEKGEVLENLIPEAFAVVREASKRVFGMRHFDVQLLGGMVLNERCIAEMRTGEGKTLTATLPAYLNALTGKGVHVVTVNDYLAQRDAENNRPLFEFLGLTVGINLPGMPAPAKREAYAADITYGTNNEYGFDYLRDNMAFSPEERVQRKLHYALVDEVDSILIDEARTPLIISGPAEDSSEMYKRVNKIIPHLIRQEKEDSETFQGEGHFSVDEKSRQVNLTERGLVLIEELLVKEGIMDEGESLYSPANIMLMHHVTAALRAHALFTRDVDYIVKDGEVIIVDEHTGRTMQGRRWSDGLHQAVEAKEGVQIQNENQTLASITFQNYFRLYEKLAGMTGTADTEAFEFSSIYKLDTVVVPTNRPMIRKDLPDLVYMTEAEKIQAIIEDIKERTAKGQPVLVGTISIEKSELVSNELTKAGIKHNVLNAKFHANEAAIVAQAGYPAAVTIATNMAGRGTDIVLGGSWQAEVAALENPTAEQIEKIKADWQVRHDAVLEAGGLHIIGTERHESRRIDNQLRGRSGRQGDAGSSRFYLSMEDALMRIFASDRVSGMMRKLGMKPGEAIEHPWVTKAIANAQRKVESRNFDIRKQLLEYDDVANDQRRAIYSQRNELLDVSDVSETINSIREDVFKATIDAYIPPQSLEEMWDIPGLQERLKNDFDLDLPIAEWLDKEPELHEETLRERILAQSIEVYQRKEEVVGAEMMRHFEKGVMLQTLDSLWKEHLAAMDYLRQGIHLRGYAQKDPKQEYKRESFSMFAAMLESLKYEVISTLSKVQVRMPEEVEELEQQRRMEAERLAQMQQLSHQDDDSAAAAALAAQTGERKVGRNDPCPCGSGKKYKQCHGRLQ
Sialic acid-binding Ig-like lectin 9 (Homo sapiens), sequence (Q9Y336 whole entry): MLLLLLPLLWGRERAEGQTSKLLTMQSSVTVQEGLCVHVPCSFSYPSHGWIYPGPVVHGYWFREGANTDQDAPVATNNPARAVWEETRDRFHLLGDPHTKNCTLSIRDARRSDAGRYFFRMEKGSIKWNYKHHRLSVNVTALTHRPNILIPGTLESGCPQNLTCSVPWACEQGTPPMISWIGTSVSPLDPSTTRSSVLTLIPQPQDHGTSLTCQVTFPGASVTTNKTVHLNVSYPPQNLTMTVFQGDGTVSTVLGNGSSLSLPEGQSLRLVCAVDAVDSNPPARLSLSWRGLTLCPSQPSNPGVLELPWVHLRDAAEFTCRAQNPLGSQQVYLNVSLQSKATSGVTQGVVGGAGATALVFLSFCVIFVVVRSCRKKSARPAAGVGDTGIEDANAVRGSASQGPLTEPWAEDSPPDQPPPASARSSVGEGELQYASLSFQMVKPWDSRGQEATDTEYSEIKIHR

SMILES | Percent Effect [1] [%] | Percent Effect [2] [%] | Percent Effect [3] [%] | Percent Effect (Trypanosoma cruzi) [%] | Percent Effect [4] [%] | Percent Effect [5] [%] | Percent Effect (Homo sapiens) [%] | Percent Effect [6] [%] | Percent Effect [7] [%] | Percent Effect [8] [%]
Cc1cc(C2CCCN2Cc2ccn(C)c(=O)c2)no1 (stereo not given) | -3.32 | -10.3 | 3.98 | 9.11 | 1.64 | 8.45 | 4.2 | 3.35 | 8.43 | -0.427
O=S(=O)(C1CC1)N1CCC2(CC1)CC(Oc1cccnc1)CO2 (stereo not given) | -7.74 | 9.09 | 4.03 | 2.43 | -3.24 | -1.15 | -0.725 | 3.68 | 0 | -0.139
CC(C)Cc1nc(OCC(N)=O)c(C#N)c2c1CCC2 | -2.5 | 5.41 | 10.8 | -9.99 | 1.75 | 19.4 | 20.7 | 3.72 | 7.32 | -3.73
O=C(c1ccc(F)cc1Cl)N1CCC(Nc2cccnn2)CC1 | -3.11 | 18.2 | 7.17 | 5.41 | -4.71 | 7.37 | 15.6 | 5.88 | 18.8 | -15.5
Cn1nc2c(cc1=O)CN(Cc1nnc(-c3ccc(F)cc3)o1)CC2 | -0.335 | 7.69 | -9.64 | -6.48 | 7.79 | 6.23 | 30.1 | 0.478 | 6.02 | -4.76
CC(=O)N1CCc2c(nc(-c3ccccn3)nc2N(C)CC(O)CO)C1 (stereo not given) | -7.71 | 8.11 | 3.94 | 2.62 | 5.25 | 3.94 | -12.5 | 14.4 | 21.9 | -1.31
Cc1[nH]ncc1C(=O)N1CCN(CC(O)C(C)(C)C)CC1 (stereo not given) | -2.19 | 17.9 | -6.77 | 7.23 | -2.46 | 8.79 | -1.39 | 6.22 | 20.5 | -6.95
Cc1nc(COc2ccc(CNCC3CN(C)CCO3)cc2)cs1 (stereo not given) | -3.51 | 2.6 | 0.562 | -3.73 | 3.07 | 3.16 | 18.8 | -0.98 | -2.35 | -1.69
Cc1cc(N2CCC(Cc3ccccc3)CC2)nc(-c2ccncc2)n1 | -1.61 | -15.6 | 11 | 14.4 | -6.76 | -5.44 | -2.83 | 18.6 | 7.06 | 4.27
CCn1nc2c(cc1=O)CN(CC(=O)Nc1nc(C)c(C)s1)CC2 | -0.874 | 0 | 5.55 | -9.7 | 1.84 | 13.3 | 14.5 | 4.9 | 9.41 | -8.07
Cc1nc(CN2CCCC(CCc3ccc(F)cc3F)C2)c[nH]1 (stereo not given) | -4.78 | -2.7 | 37.1 | 4.75 | 1.05 | 3.94 | -3.62 | 2.66 | 7.32 | -1.62
CCn1ncc(Br)c1CN(C)S(=O)(=O)c1ccc(C)cc1 | 0.567 | 6.67 | -0.565 | 3.35 | 6.2 | 15.3 | 14 | 4.23 | 10 | -22
CCn1cc(C(=O)N2CCCC(c3[nH]ncc3S(C)(=O)=O)C2)cn1 (stereo not given) | -2.25 | 12 | -0.292 | 0.395 | -0.443 | 13.1 | -2.06 | 4.23 | 20 | -20.4
Cc1nc(CN2CCC3(CC2)NC(=O)CC3c2ccccc2)cs1 (stereo not given) | -3.5 | -1.3 | -0.193 | 0.375 | -0.913 | 9.19 | 4.58 | 8.7 | 12.5 | -9.48
Cn1cnc2c1CCN(Cc1cccc(OCC(N)=O)c1)C2 | -0.391 | 15.4 | -8.42 | 7.42 | 2.46 | 15.3 | 23.1 | 3.35 | 18.1 | -7.71
CCn1nc2c(cc1=O)CN(Cc1nc(CCOC)no1)CC2 | -2.71 | 5.13 | -1.28 | 4.6 | 9.43 | 0.427 | 4.98 | 0.478 | 8.43 | -3.33
O=S(=O)(N1CCCC1)N1CCCCC1CCc1ccccc1 (stereo not given) | -6.97 | 0 | -0.69 | -3.59 | -1.05 | 13 | 25.4 | -3.72 | -4.88 | -0.676
CN1CCN(C(=O)c2cccc(OCc3cscn3)c2)CC1 | -6.48 | 2.56 | -10.9 | -3.1 | -0.41 | -1.62 | 19.3 | 0.478 | 6.02 | 5.6
CN1[C@H](CN2CCCC2)C[C@@H]2CN(C(=O)c3cccn3C)CC[C@@H]21 | -1.76 | -1.3 | 1.42 | 0.563 | -0.457 | 0.944 | -0.498 | 10.6 | 12.5 | -6.06
Cc1cc(CNc2cc(Cl)ccc2Cl)no1 | -0.772 | 0 | 3.56 | 4.79 | 0 | 4.69 | 8.6 | -11 | 6.02 | -0.0633
CN(C)CCN1C(=O)CCC12CCN(C(=O)c1cccnc1)CC2 | -1.32 | 3.9 | -3.7 | -0.75 | 0.457 | 5.75 | 3.46 | 1.93 | 2.5 | -20.4
CC[C@@H]1N(Cc2ccsc2)CCC[C@]12CCC(=O)N2C | -5.65 | 3.9 | -0.653 | -1.69 | 1.37 | 2.66 | 32.3 | -0.966 | -12.5 | 0.966
CC(C)(C)C(=O)N1C[C@H](c2ccsc2)[C@H]2CN(Cc3cccs3)CC[C@H]21 | -0.241 | 17.3 | -5.01 | 2.37 | 2.65 | 17.1 | 56.8 | 2.12 | 17.5 | -22
